In PubChem BioAssay (NCATS):
Several values for one entry are separate records, joined by “and”; a condition that tells them apart may be missing. Equal entries are not always repeated. Inconclusive results are not listed. Where a call stands in place of a potency, no number is given. Where a structure was tested more than once in an assay, its records may differ in their call. Activity calls are given as the source filed them. Unless noted, calls come from the whole dose curve; as a rule, active = well fitted curve in the direction sought with a large enough effect; inconclusive = small, poorly fitted or top-dose-only effect, or another doubt; inactive = no such curve, though single readings can be large; an effect the other way counts as inactive or inconclusive.

How the values were obtained:
[1] = A High-Content qHTS Against Drug Library for the Identification of Small Molecules that Inhibit DYT1 Early Onset Primary Dystonia-Associated Cell Pathology (AID 1645839; calls by dose curve); details: HEK293 Flp-In EGFP-delE TorsinA, punctate imaging, 48 h; series mostly up to 46.1 µM
Summary of the method: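 In this high-content image screen, delE TorsinA mislocalization in inducible Flp-In 293 cells is scored as %pathology, with cell count serving as the counterscreen. Compound exposure lasts 48 h under tetracycline induction in reduced-serum medium.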

[2] = biological target: Cytochrome P450 2C9 (Homo sapiens) (UniProt P11712); experiment: Cytochrome P450 family 2 subfamily C member 9 (CYP2C9) small molecule antagonists: luciferase biochemical (cell-free) qHTS assay (AID 1645842; active = well fitted curve in the direction sought with a large enough effect in the repeat runs; an effect the other way counts as inactive or inconclusive; note: nearly all actives have a fitted effect of over 55% in size; note: potency is the fitted concentration of half-maximal effect); details: P450-Glo CYP2C9 enzyme assay, luciferin luminescence; series mostly up to 57.4 µM
Summary of the method: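 Luminescence, after 20 min with luciferin detection reagent, reflected CYP2C9 turnover during a 1 h NADPH-driven reaction at 37C. Enzyme-substrate mix contained 0.4% bovine serum albumin and was preincubated with compound 10 min at room temperature.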

Papain (Carica papaya) = Papain (Carica papaya) (UniProt P00784); experiment: Primary qHTS assay for inhibitors of the protease papain (AID 1645873); details: papain Z-FR-AMC cleavage, AMC fluorescence; series mostly up to 49.8 µM;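 note: papain turnover of Z-FR-AMC read as the AMC fluorescence gain over 10 min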; note: potency is the fitted concentration of half-maximal effect
[3] = Primary qHTS for inhibitors of nuclear receptor binding SET domain protein 2 (NSD2) in an isogenic RCH-ACV NSD2 p.E1099K mutant (9B) (AID 1645876); details: RCH-ACV NSD2 E1099K (9B) viability, CellTiter-Glo, 72 h; series mostly up to 44.9 µM; note: nearly all actives have a fitted effect of over 70% in size; note: potency is the fitted concentration of half-maximal effect
[4] = Primary qHTS for inhibitors of nuclear receptor binding SET domain protein 2 (NSD2) in an RCH-ACV wild type WT cells (2C) (AID 1645877); details: RCH-ACV (leukaemia line) NSD2 WT (2C) viability, CellTiter-Glo, 72 h; series mostly up to 44.9 µM; note: nearly all actives have a fitted effect of over 70% in size; note: potency is the fitted concentration of half-maximal effect
[5] = biological target: Catechol O-methyltransferase (Homo sapiens) (UniProt P21964); experiment: Confirmatory Screen for Target Class Profiling of Small Molecule Inhibitors of Methyltransferases (AID 1745852; calls by dose curve; note: potency is the fitted concentration of half-maximal effect); details: MTase-Glo luminescence, SAH detection, recombinant enzyme; measured here: COMT max response; stronger effect = lower value
[6] = biological target: Guanidinoacetate N-methyltransferase (Homo sapiens) (UniProt Q14353); experiment: as above; details: MTase-Glo luminescence, SAH detection, recombinant enzyme; activity change, negative = inhibition: at 57.3 µM (top of the series) unless noted
[7] = biological target: Nicotinamide N-methyltransferase (Homo sapiens) (UniProt P40261); experiment: as above; details: MTase-Glo luminescence, SAH detection, recombinant enzyme; measured here: NNMT max response; stronger effect = lower value
[8] = biological target: Phenylethanolamine N-methyltransferase (Homo sapiens) (UniProt P11086); experiment: as above; details: MTase-Glo luminescence, SAH detection, recombinant enzyme; measured here: PNMT max response; stronger effect = lower value
[9] = biological target: Cytochrome P450 2D6 (Homo sapiens) (UniProt P10635); experiment: Cytochrome P450 family 2 subfamily D member 6 (CYP2D6) small molecule antagonists: luciferase biochemical (cell-free) qHTS assay (AID 1645840; active = well fitted curve in the direction sought with a large enough effect in the repeat runs; an effect the other way counts as inactive or inconclusive; note: nearly all actives have a fitted effect of over 55% in size; note: potency is the fitted concentration of half-maximal effect); details: P450-Glo CYP2D6 enzyme, luciferin luminescence, 1 h; series mostly up to 57.4 µM
Summary of the method: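 P450-Glo luminescent screen: recombinant CYP2D6 enzyme–proluciferin substrate mix preincubated with compound 10 min at room temperature, then NADPH regeneration added for 1 h at room temperature. Detection reagent added for 20 min; luciferin light read as relative luminescence units.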

[10] = biological target: Cytochrome P450 3A4 (Homo sapiens) (UniProt P08684); experiment: Cytochrome P450 family 3 subfamily A member 4 (CYP3A4) small molecule antagonists: luciferase qHTS assay (AID 1645841; active = well fitted curve in the direction sought with a large enough effect in the repeat runs; an effect the other way counts as inactive or inconclusive; note: potency is the fitted concentration of half-maximal effect; nearly all actives have a fitted effect of over 45% in size); details: P450-Glo CYP3A4 enzyme assay, luciferin luminescence; series mostly up to 57.4 µM
Summary of the method: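 Luminescent CYP3A4 activity readout: compounds plus enzyme-substrate mix 10 min at room temperature, reaction started with NADPH regenerating system for 1 h, stopped with detection reagent, read after 20 min. Ketoconazole served as control.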

[11] = NCATS anti-infectives library activity on the primary C. elegans qHTS viability assay (AID 1745855; calls by dose curve; note: potency is the fitted concentration of half-maximal effect); details: C. elegans worm area imaging, day 7; series mostly up to 41.8 µM
Summary of the method: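 Viability is taken from GFP fluorescence of PE254-GFP-FLuc C. elegans imaged by laser cytometry over 7 days. Ten L1 worms per well grow at 21 °C on TOP10 E. coli capsules with titrated compound; levamisole marks toxicity.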

[12] = Viability counterscreen for antagonist of constitutive androstane receptor (CAR) against the NCATS DSHEA and TCM libraries (AID 1794837); details: CAR reporter cell line viability counterscreen, qHTS; series mostly up to 40 µM;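 note: compound exposure lasted 24 h before viability reading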
Summary of the method: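 HepG2-CYP2B6-hCAR cells (2,500/well) were allowed to attach for 5 h, then exposed to compounds with 48 uM CITCO for 24 h at 37C. Viability was read by CellTiter-Fluor fluorescence after 1 h.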

[13] = Viability counterscreen for agonist of constitutive androstane receptor (CAR) against the NCATS DSHEA and TCM libraries (AID 1794838); details: HepG2 cell viability counterscreen, CAR agonist assay, co-treated with 0.75 µM CAR antagonist; series mostly up to 40 µM
Summary of the method: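 HepG2-CYP2B6-hCAR cells (2,500/well) attached 5 h, then got compounds plus 0.75 uM PK11195 final. After 24 h at 37C, viability read by CellTiter-Fluor fluorescence (Ex/Em 405/540 nm).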

[14] = biological target: Nuclear receptor subfamily 1 group I member 3 (Homo sapiens) (UniProt Q14994); experiment: Primary qHTS for agonist of constitutive androstane receptor (CAR) against the NCATS DSHEA and TCM libraries (AID 1794839); details: CAR agonist reporter cells, qHTS luminescence, CAR antagonist co-added at 0.75 µM; series mostly up to 40 µM;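 note: HepG2 cells expressing human CAR with a CYP2B6 reporter plus PK11195 antagonist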
Summary of the method: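 HepG2-CYP2B6-hCAR cells (2,500/well) were attached for 5 h, then treated for 24 h at 37 °C with compounds plus 0.75 µM PK11195. Luciferase luminescence (ONE-Glo) was read, with CellTiter-Fluor viability (Ex/Em 405/540 nm).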

Chain of Phenylethanolamine N-methyltransferase (Homo sapiens) (P11086 whole entry, looked up): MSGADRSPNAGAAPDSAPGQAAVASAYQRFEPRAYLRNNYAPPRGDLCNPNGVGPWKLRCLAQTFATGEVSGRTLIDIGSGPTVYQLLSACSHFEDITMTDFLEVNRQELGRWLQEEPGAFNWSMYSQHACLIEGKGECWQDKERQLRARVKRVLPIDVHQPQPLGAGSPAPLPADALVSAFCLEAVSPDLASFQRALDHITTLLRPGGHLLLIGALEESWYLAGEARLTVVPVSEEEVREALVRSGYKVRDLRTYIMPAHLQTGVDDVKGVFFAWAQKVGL
Chain of Cytochrome P450 2C9 (Homo sapiens) (P11712 whole entry, looked up): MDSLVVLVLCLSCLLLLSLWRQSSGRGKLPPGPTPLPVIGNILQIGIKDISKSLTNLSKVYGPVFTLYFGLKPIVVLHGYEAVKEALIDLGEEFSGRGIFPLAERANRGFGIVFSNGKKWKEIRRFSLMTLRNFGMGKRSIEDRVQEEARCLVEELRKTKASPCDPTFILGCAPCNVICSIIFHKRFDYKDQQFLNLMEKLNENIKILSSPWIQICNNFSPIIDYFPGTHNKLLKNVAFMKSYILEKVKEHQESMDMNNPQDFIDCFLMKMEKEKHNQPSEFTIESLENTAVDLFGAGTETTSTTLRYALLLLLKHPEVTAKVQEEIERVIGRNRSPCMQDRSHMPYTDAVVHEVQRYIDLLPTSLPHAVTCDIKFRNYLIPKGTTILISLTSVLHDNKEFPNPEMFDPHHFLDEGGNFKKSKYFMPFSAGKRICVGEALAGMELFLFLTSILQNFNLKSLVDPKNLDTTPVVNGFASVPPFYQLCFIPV
Chain of Catechol O-methyltransferase (Homo sapiens) (P21964 whole entry, looked up): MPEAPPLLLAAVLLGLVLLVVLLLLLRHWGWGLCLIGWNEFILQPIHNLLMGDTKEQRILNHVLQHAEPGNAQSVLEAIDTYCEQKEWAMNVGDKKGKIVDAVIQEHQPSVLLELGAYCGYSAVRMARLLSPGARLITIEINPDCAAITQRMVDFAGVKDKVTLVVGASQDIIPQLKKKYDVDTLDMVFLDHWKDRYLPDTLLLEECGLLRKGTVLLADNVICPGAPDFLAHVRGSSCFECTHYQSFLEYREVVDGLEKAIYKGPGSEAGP
Chain of Papain (Carica papaya) (P00784 whole entry, looked up, the tested form may be a part): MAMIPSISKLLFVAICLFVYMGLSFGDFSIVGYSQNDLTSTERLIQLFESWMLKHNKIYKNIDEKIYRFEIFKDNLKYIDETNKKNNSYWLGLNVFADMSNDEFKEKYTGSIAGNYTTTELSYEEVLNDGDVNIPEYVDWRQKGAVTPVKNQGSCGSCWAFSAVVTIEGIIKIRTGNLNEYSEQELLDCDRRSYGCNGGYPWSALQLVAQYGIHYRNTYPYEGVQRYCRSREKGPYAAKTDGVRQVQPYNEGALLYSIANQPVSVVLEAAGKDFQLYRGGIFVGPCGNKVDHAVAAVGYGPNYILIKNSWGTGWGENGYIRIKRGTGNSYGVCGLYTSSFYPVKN
Chain of Cytochrome P450 2D6 (Homo sapiens) (P10635 whole entry, looked up): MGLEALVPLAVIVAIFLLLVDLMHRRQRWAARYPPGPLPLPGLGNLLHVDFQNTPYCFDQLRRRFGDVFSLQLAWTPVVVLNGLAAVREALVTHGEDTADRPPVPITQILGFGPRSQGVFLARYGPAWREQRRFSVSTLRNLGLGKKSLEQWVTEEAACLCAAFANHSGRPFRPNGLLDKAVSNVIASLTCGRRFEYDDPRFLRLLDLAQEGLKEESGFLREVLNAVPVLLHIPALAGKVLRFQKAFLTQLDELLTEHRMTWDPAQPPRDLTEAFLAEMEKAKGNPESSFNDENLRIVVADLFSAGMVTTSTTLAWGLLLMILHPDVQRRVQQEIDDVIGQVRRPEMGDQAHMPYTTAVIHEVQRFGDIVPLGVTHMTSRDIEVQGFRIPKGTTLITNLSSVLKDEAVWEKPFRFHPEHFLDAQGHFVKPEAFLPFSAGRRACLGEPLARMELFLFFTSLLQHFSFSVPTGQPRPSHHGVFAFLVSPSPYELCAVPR
Chain of Nicotinamide N-methyltransferase (Homo sapiens) (P40261 whole entry, looked up): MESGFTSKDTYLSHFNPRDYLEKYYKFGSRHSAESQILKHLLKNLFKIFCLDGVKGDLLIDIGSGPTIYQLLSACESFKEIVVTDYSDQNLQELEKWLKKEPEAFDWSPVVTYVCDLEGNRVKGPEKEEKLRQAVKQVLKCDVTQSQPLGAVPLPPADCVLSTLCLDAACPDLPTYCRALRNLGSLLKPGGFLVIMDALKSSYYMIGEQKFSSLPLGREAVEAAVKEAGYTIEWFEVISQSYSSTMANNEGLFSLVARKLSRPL
Chain of Cytochrome P450 3A4 (Homo sapiens) (P08684 whole entry, looked up): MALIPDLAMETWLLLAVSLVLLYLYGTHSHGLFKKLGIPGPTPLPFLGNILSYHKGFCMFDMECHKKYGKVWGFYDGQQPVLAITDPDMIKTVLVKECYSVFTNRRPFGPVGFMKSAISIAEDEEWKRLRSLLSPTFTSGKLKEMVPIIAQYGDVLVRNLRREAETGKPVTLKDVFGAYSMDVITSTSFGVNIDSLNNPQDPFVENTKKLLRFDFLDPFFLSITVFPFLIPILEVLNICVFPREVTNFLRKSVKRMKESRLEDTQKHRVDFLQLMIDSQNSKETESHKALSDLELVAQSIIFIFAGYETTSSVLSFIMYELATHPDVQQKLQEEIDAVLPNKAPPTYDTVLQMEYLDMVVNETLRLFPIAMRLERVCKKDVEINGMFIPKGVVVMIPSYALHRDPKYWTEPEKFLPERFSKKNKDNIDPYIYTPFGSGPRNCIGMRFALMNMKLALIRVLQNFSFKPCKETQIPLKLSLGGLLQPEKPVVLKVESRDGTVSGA
Chain of Nuclear receptor subfamily 1 group I member 3 (Homo sapiens) (Q14994 whole entry, looked up): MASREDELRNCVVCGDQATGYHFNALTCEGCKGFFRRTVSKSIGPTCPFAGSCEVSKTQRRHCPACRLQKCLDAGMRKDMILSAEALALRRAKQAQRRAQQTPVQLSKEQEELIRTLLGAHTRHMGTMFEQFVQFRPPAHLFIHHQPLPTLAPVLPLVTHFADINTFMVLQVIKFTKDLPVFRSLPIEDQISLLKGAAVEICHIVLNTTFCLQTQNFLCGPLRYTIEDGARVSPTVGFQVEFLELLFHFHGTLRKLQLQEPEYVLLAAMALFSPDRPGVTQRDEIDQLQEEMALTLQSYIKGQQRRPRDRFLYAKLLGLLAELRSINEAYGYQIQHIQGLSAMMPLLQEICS

## Oc1ccc(C2CNCCc3c2cc(O)c(O)c3Cl)cc1 (stereo not drawn)
[1]
  Potency: inactive
[2]
  Potency: inactive
Papain (Carica papaya)
  Potency: inactive
[3]
  Potency: inactive
[4]
  Potency: inactive
[5]
  activity: -77.1%
[6]
  Potency: 27.3 µM (active)
[7]
  activity: -15.5%
[8]
  activity: -4.58%

## C[C@]12CCC(=O)C=C1CC[C@@H]1[C@@H]2[C@@H](O)C[C@@]2(C)[C@H]1CC[C@]2(O)C(=O)CO
[1]
  Potency: inactive
[9]
  Potency: inactive
[2]
  Potency: inactive
Papain (Carica papaya)
  Potency: inactive
[3]
  Potency: inactive
[4]
  Potency: 1.68 µM (active) and 296 nM (active)

## NNCCc1ccccc1
[1]
  Potency: inactive
[9]
  Potency: 5.49 µM (active)
Papain (Carica papaya)
  Potency: inactive
[3]
  Potency: inactive

## O=C1CCc2cc(OCCCCc3nnnn3C3CCCCC3)ccc2N1
[1]
  Potency: inactive
[9]
  Potency: inactive
[2]
  Potency: 6.17 µM (active)
Papain (Carica papaya)
  Potency: inactive
[3]
  Potency: inactive
[4]
  Potency: 21.1 µM (active)

## C1COC(NC(C2CC2)C2CC2)=N1
[1]
  Potency: inactive
[2]
  Potency: inactive
Papain (Carica papaya)
  Potency: inactive
[3]
  Potency: inactive
[4]
  Potency: inactive

## O=c1[nH]cnc2[nH]ncc12
[1]
  Potency: inactive
[9]
  Potency: inactive
[2]
  Potency: inactive
Papain (Carica papaya)
  Potency: inactive
[3]
  Potency: inactive
[4]
  Potency: inactive

## Cc1cnc(NC(=O)C2=C(O)c3ccccc3S(=O)(=O)N2C)s1
[1]
  Potency: inactive
[9]
  Potency: inactive
[2]
  Potency: 11 µM (active) and inactive
[3]
  Potency: inactive
[4]
  Potency: inactive

## Cn1cnc2c(F)c(Nc3ccc(Br)cc3Cl)c(C(=O)NOCCO)cc21
[1]
  Potency: inactive
[9]
  Potency: inactive
[2]
  Potency: 8.71 µM (active)
[3]
  Potency: inactive
[4]
  Potency: inactive

## CC(C)NCC(O)COc1ccc(COCCOC(C)C)cc1 (stereo not drawn)
[1]
  Potency: inactive
[9]
  Potency: inactive
[2]
  Potency: inactive
Papain (Carica papaya)
  Potency: inactive
[3]
  Potency: inactive
[4]
  Potency: inactive

## NC(N)=NC(=O)c1nc(Cl)c(N)nc1N
[1]
  Potency: inactive
[9]
  Potency: inactive
[2]
  Potency: inactive
Papain (Carica papaya)
  Potency: 28.2 µM (active)

## Cc1ccc(N(CC2=NCCN2)c2cccc(O)c2)cc1
[1]
  Potency: inactive
[9]
  Potency: 0.309 µM (active)
[2]
  Potency: inactive
Papain (Carica papaya)
  Potency: inactive
[3]
  Potency: inactive

## NC[C@H](O)c1ccc(O)c(O)c1
[1]
  Potency: inactive
[9]
  Potency: inactive
[3]
  Potency: inactive
[4]
  Potency: inactive
[5]
  activity: 45.4%
[6]
  activity change, negative = inhibition: -4.17%
[7]
  activity: 2.1%
[8]
  activity: 21.8%

## CC(C)(C)NCC(O)c1ccc(O)c(CO)c1 (stereo not drawn)
[1]
  Potency: inactive
[9]
  Potency: inactive
[2]
  Potency: inactive
Papain (Carica papaya)
  Potency: inactive
[3]
  Potency: inactive
[4]
  Potency: inactive

## CC(c1cc2ccccc2s1)N(O)C(N)=O (stereo not drawn)
[1]
  Potency: inactive
[9]
  Potency: inactive
[10]
  Potency: 13.8 µM (active)
[3]
  Potency: inactive
[4]
  Potency: inactive

## Clc1cccc(Cl)c1NC1=NCCN1
[1]
  Potency: inactive
[2]
  Potency: inactive
Papain (Carica papaya)
  Potency: inactive
[3]
  Potency: inactive
[4]
  Potency: inactive

## CCOC(=O)C1=C[C@]2(CC)CCCN3CCc4c(n1c1ccccc41)[C@@H]32
[1]
  Potency: inactive
[9]
  Potency: 4.9 µM (active)

## c1ccc([C@H]2CN3CCSC3=N2)cc1
[1]
  Potency: inactive
[9]
  Potency: 30.9 µM (active)
[2]
  Potency: inactive
Papain (Carica papaya)
  Potency: inactive
[3]
  Potency: inactive
[4]
  Potency: inactive
[11]
  Potency: 5.15 µM (active)

## NC(=O)c1cnccn1
[1]
  Potency: inactive
[9]
  Potency: inactive
[2]
  Potency: inactive
Papain (Carica papaya)
  Potency: inactive
[3]
  Potency: inactive
[4]
  Potency: inactive
[12]
  outcome: inactive
[13]
  outcome: inactive
[14]
  outcome: inactive

## CCCC(CCC)C(=O)O
[1]
  Potency: inactive
[9]
  Potency: inactive
[2]
  Potency: inactive
Papain (Carica papaya)
  Potency: inactive
[3]
  Potency: inactive
[4]
  Potency: inactive

## CC(C[N+](C)(C)C)OC(N)=O (stereo not drawn)
[1]
  Potency: inactive
[9]
  Potency: inactive
[2]
  Potency: inactive
Papain (Carica papaya)
  Potency: inactive
[3]
  Potency: inactive
[4]
  Potency: inactive

## OC(CCN1CCCCC1)(c1ccccc1)C1CC2C=CC1C2 (stereo not drawn)
[1]
  Potency: inactive
[9]
  Potency: 1.23 µM (active)
[2]
  Potency: inactive
Papain (Carica papaya)
  Potency: inactive
[3]
  Potency: inactive
[4]
  Potency: inactive

## CCc1ccc(CCOc2ccc(CC3SC(=O)NC3=O)cc2)nc1 (stereo not drawn)
[1]
  Potency: inactive
[9]
  Potency: inactive
[3]
  Potency: inactive
[4]
  Potency: inactive

## Cc1oncc1C(=O)Nc1ccc(C(F)(F)F)cc1
[1]
  Potency: inactive
[2]
  Potency: 13.8 µM (active)
Papain (Carica papaya)
  Potency: inactive
[3]
  Potency: 10.6 µM (active) and 16.6 µM (active)
[4]
  Potency: 10.6 µM (active) and 14.8 µM (active)

## Cc1[nH]c(=O)c(C#N)cc1-c1ccc2nccn2c1
[1]
  Potency: inactive
[9]
  Potency: inactive
[2]
  Potency: inactive
[3]
  Potency: inactive
[4]
  Potency: inactive
[5]
  activity: 4.51%
[6]
  activity change, negative = inhibition: 5.86%
[7]
  activity: -3.4%
[8]
  activity: 4.35%

## Nc1ccc(S(=O)(=O)Nc2ccnn2-c2ccccc2)cc1
[1]
  Potency: inactive
[9]
  Potency: inactive
[3]
  Potency: inactive
[4]
  Potency: inactive

## Cc1[nH]c(=O)c(C#N)cc1-c1ccncc1
[1]
  Potency: inactive
[9]
  Potency: inactive
[2]
  Potency: 29.9 µM (active)
Papain (Carica papaya)
  Potency: inactive
[3]
  Potency: inactive
[4]
  Potency: inactive

## CNC[C@H](O)c1cccc(O)c1
[1]
  Potency: inactive
[9]
  Potency: inactive
[2]
  Potency: inactive
Papain (Carica papaya)
  Potency: inactive
[3]
  Potency: inactive
[4]
  Potency: inactive

## O=C1CCC(N2C(=O)c3ccccc3C2=O)C(=O)N1 (stereo not drawn)
[1]
  Potency: inactive
[9]
  Potency: 15.5 µM (active)
[2]
  Potency: inactive
Papain (Carica papaya)
  Potency: inactive
[3]
  Potency: inactive
[4]
  Potency: inactive

## CC(=O)Oc1ccccc1C(=O)O
[1]
  Potency: inactive
[9]
  Potency: 15.5 µM (active)
[2]
  Potency: inactive
Papain (Carica papaya)
  Potency: inactive
[3]
  Potency: inactive
[4]
  Potency: inactive

## OC(CN1CCC(Cc2ccc(F)cc2)CC1)c1ccc(Cl)cc1 (stereo not drawn)
[1]
  Potency: inactive
[9]
  Potency: 15.5 nM (active) and 53.5 nM (active)
[2]
  Potency: inactive
Papain (Carica papaya)
  Potency: inactive
[3]
  Potency: inactive
[4]
  Potency: inactive
